Most compounds without a hit are left out; they make up all but 12% or so of the library.
NS1 function inh – qHTS Assay for Inhibitors of Influenza NS1 Protein Function; Potency, µM (top dose mostly 46.1 µM); 270,000 tested, 0.4% active; AID 2326, 2010; calls by dose curve; further: actives are rising curves; nearly all actives have a fitted effect of over 50% in size
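Compounds were scored for reversing the slow growth caused by influenza A NS1 in S. cerevisiae, measured by optical density at 600 nm. Assay medium contained 2% galactose at pH 6.0; NS1-free yeast of the same strain were the positive control.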
AMA1 RON2 block – qHTS for Inhibitors of AMA1-RON; Towards Development of Antimalarial Drug Lead: Primary Screen | Plasmodium falciparum AMA1 (3D7) - RON2 peptide interaction | AlphaScreen AMA1-biotinylated RON2 peptide binding | Potency, µM (doses to about 58.2 µM), most hits filed as inhibitors | 360,000 tested, 0.2% active | AID 720542, 2013; further: nearly all actives have a fitted effect of over 45% in size
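AMA1 (3D7) with his tag at 25 nM final met compounds first, then biotinylated RON2 peptide at 25 nM; detection used donor plus acceptor beads, 10 µg/mL apiece, read by AlphaScreen after 30 min at room temperature.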
SARS PLP yeast – qHTS of Yeast-based Assay for SARS-CoV PLP; S. cerevisiae expressing SARS-CoV PLpro, growth rescue; 330,000 tested, 0.19% active; Potency, µM (series often up to 32.9 µM), hits mostly activators; calls by dose curve; further: nearly all actives have a fitted effect of over 55% in size
Pf growth 48h – Primary qHTS for delayed death inhibitors of the malarial parasite plastid, 48 hour incubation; P. falciparum luciferase growth in erythrocytes, 48 h; Potency, µM (top dose mostly 28.7 µM), usual class: inhibitors; 310,000 tested, 5.9% active; AID 504832, 2011
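Cell-based growth assay: transgenic P. falciparum expressing firefly luciferase, cultured in red cells within RPMI 1640 containing 0.5% w/v Albumax, 24 mM bicarbonate and gentamycin. A drop in luciferase activity indicates inhibition.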
Pf growth 96h – Primary qHTS for delayed death inhibitors of the malarial parasite plastid, 96 hour incubation. AID 504834, 2011. Potency, µM (doses to about 28.7 µM), usual class: inhibitors. P. falciparum luciferase reporter growth, 96 h. 320,000 tested, 6.9% active
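Luminescence readout: decreased luciferase signal marks inhibited growth of reporter-expressing P. falciparum in infected red cells (2% hematocrit, 0.05% parasitemia final), exposed to compound two generations (96 h, 37 C, 5% CO2).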
HCV inh – qHTS Assay for Inhibitors of Hepatitis C Virus (HCV) | 340,000 tested, 3.4% active | AID 651820, 2012 | Huh7.5.1 HCVcc-Cre infection, luciferase reporter, 44 h | Potency, µM (highest dose often 41.8 µM), usual class: inhibitors
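Reporter virus HCVcc-Cre (~0.5 moi) infects cells exposed to compound; seeding density 1,000 cells/well with 4 h settling beforehand. Luminescence, 15 sec read, taken 44 h post-infection following a 15 min RT substrate incubation.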
Each line names hits and unclear results; the compound was inactive in the other large screens. Unless noted, the call rests on the fitted dose curve; in most records, active means well fitted curve in the direction sought with a large enough effect; inconclusive means small, poorly fitted or top-dose-only effect, or another doubt; inactive means no such curve, though single readings can be large; an effect the other way counts as inactive or inconclusive.

Cc1ccc(C)c(N2N=C(C(=O)N(CC(C)C)c3c(N)n(Cc4ccccc4)c(=O)[nH]c3=O)CCC2=O)c1	Pf growth 48h 13µM, Pf growth 96h 7.4µM
Cc1cc(NCCCOC(C)C)n2c(nc3ccccc32)c1C#N	Pf growth 48h 5.2µM, HCV inh inconclusive
Cc1cc2oc3c(c(=O)c2cc1C)C(c1cccc(Br)c1)N(Cc1ccco1)C3=O (stereo unspecified)	Pf growth 48h inconclusive, Pf growth 96h inconclusive
CCOc1c(Br)cc(CNC2CCCCCCC2)cc1OC	Pf growth 48h 10µM, HCV inh 11µM
CCC1Sc2ccc(S(=O)(=O)CCC(=O)Nc3ccc(NC(C)=O)cc3)cc2NC1=O (stereo unspecified)	Pf growth 96h 6.6µM
CCOC(=O)[C@]12CCC=C1N(Cc1ccccc1)C(=O)[C@H](CC(=O)NCCC(C)C)C2	none (no result: NS1 function inh, SARS PLP yeast, Pf growth 48h, Pf growth 96h, HCV inh)
COc1ccccc1CN1CCN(Cc2nc(-c3cccs3)no2)CC1	Pf growth 96h 5.9µM
N#Cc1c(N)sc2c1CCN(CCc1ccccc1)C2	Pf growth 48h 10µM
CC1(O)C(c2ccccc2)=Nc2ccccc21 (stereo unspecified)	none (no result: NS1 function inh, SARS PLP yeast, Pf growth 48h, Pf growth 96h, HCV inh)
CCc1cccc(Nc2c([N+](=O)[O-])cc(C(=O)N3CC(=O)Nc4ccccc43)cc2[N+](=O)[O-])c1	AMA1 RON2 block inconclusive, Pf growth 48h inconclusive, Pf growth 96h inconclusive, HCV inh 14µM
COc1cc([N+](=O)[O-])cc(/C=N/NC(=O)C(C)Nc2ccccc2C)c1O (stereo unspecified)	SARS PLP yeast 22.4µM
CC(CCc1ccccc1)NC(=O)CSc1nnnn1C (stereo unspecified)	Pf growth 96h 4.65µM
CCCC(c1nnnn1Cc1cccs1)N1CCN(C)CC1 (stereo unspecified)	HCV inh inconclusive
O=C(NCc1ccc(F)cc1)c1cc2sccc2n1Cc1ccc(F)cc1	Pf growth 48h inconclusive, Pf growth 96h 10µM, HCV inh inconclusive (no result: AMA1 RON2 block)
CC1CCN(S(=O)(=O)c2ccc3c4c2CC(=O)N4CC(C)S3)CC1 (stereo unspecified)	Pf growth 48h 8.3µM
CC(=O)NCCCc1nc2ccccc2n1Cc1ccccc1F	none
O=C(c1ccc(-c2cccc(C(F)(F)F)c2)o1)N1CCCCCCC1	none (no result: NS1 function inh)
Cc1ccc(S(=O)(=O)NCc2ccccn2)cc1C	Pf growth 96h inconclusive
CCOC(=O)Cn1c(=O)c2c(nc(Br)n2Cc2ccccc2)n(C)c1=O	none (no result: AMA1 RON2 block, Pf growth 96h, HCV inh)
CCc1noc(C)c1C(=O)OCC(=O)NC(=O)c1ccccc1	none
CC(NCC(O)COc1ccc(Br)cc1)c1ccccc1 (stereo unspecified)	Pf growth 48h inconclusive, Pf growth 96h inconclusive, HCV inh inconclusive
CCC1CCCCN1C(=O)CSc1nc2ncccc2[nH]1 (stereo unspecified)	none
NS(=O)(=O)c1ccc(NCCCn2ccnc2)c([N+](=O)[O-])c1	Pf growth 96h inconclusive
COC(=O)C(C)n1cnc2c(nnn2-c2ccc(OC)cc2)c1=O (stereo unspecified)	Pf growth 96h 4.1µM
CCN(C(=O)Cn1c(=O)oc2cc(S(=O)(=O)N3CCOCC3)ccc21)c1ccccc1	Pf growth 48h inconclusive, Pf growth 96h 4.15µM
CCNC(=O)C1(C)CCN(C(=O)c2cccc(OC(F)(F)F)c2)C1 (stereo unspecified)	none (no result: NS1 function inh, SARS PLP yeast, Pf growth 48h, Pf growth 96h, HCV inh)
CCN(C(=O)Cn1ccc(C(F)(F)F)n1)c1c(N)n(Cc2ccccc2)c(=O)[nH]c1=O	none (no result: NS1 function inh)
CCn1c(SCc2ccc(C(=O)Nc3nccs3)cc2)nnc1-c1ccc(NC(C)=O)cc1	Pf growth 48h inconclusive, Pf growth 96h 13µM
COc1cc(/C=C/C(=O)O)ccc1OS(=O)(=O)c1ccc(C)cc1	none (no result: NS1 function inh)
C#Cc1cccc(C(=O)N2CCCC(C(=O)c3ccc(OC)cc3C)C2)c1 (stereo unspecified)	Pf growth 96h 13µM
NS(=O)(=O)c1ccc(CCNc2ccnc3cc(Cl)ccc23)cc1	Pf growth 48h 12µM, HCV inh inconclusive
CNC(=O)CSc1nnc(-c2ccco2)n1-c1cccc(OC)c1	Pf growth 96h 2.1µM
CC(CC(=O)N1CCN(c2ccc(C(F)(F)F)cn2)CC1)n1ccnc1 (stereo unspecified)	none (no result: NS1 function inh)
O=[N+]([O-])c1ccc(/C=N/Nc2ccnc3cc(Cl)ccc23)o1	AMA1 RON2 block inconclusive, Pf growth 48h 2.3µM, Pf growth 96h inconclusive, HCV inh inconclusive
